Paper PMC11006913

What was measured:
Experiment in all cases: PBM; 200 nM protein, PBS
Settings in all cases: dsDNA, one strand shown
HESX1 [1] = molecular target: HESX1 (Homo sapiens, UniProt Q9UBX0 95-180, R165K)
HESX1 [2] = molecular target: HESX1 (Homo sapiens, UniProt Q9UBX0 95-180)
HESX1 [3] = molecular target: HESX1 (Homo sapiens, UniProt Q9UBX0 95-180, R109Q)
HESX1 [4] = molecular target: HESX1 (Homo sapiens, UniProt Q9UBX0 95-180, P111T)
HESX1 [5] = molecular target: HESX1 (Homo sapiens, UniProt Q9UBX0 95-180, F115L)
Chain of HESX1 (Homo sapiens, UniProt Q9UBX0 95-180, F115L) (Q9UBX0 95-180 F115L): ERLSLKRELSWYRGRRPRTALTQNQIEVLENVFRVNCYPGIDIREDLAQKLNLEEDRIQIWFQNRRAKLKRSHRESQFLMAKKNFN

Chain of HESX1 (Homo sapiens, UniProt Q9UBX0 95-180, P111T) (Q9UBX0 95-180 P111T): as the sequence (Q9UBX0 95-180 F115L) above, with P17T, L21F counted along it
Chain of HESX1 (Homo sapiens, UniProt Q9UBX0 95-180, R165K) (Q9UBX0 95-180 R165K): as the sequence (Q9UBX0 95-180 F115L) above, with L21F, R71K counted along it
Chain of HESX1 (Homo sapiens, UniProt Q9UBX0 95-180) (Q9UBX0 95-180): as the sequence (Q9UBX0 95-180 F115L) above, with L21F counted along it
Chain of HESX1 (Homo sapiens, UniProt Q9UBX0 95-180, R109Q) (Q9UBX0 95-180 R109Q): as the sequence (Q9UBX0 95-180 F115L) above, with R15Q, L21F counted along it

Sequence | binding signal (HESX1 [1]) | binding signal (HESX1 [2]) | binding signal (HESX1 [3]) | binding signal (HESX1 [4]) | binding signal (HESX1 [5])
CGCCACGA | 6.55 upbm affinity estimate (log intensity, higher = more binding, comparable within an allelic series) | 6.36 upbm affinity estimate (log intensity, higher = more binding, comparable within an allelic series) | 6.47 upbm affinity estimate (log intensity, higher = more binding, comparable within an allelic series) | 6.47 upbm affinity estimate (log intensity, higher = more binding, comparable within an allelic series) | 6.57 upbm affinity estimate (log intensity, higher = more binding, comparable within an allelic series)
CCGTCGTC | 6.45 upbm affinity estimate (log intensity, higher = more binding, comparable within an allelic series) | 6.42 upbm affinity estimate (log intensity, higher = more binding, comparable within an allelic series) | 6.4 upbm affinity estimate (log intensity, higher = more binding, comparable within an allelic series) | 6.44 upbm affinity estimate (log intensity, higher = more binding, comparable within an allelic series) | 6.26 upbm affinity estimate (log intensity, higher = more binding, comparable within an allelic series)
TGGCGCCA | 6.38 upbm affinity estimate (log intensity, higher = more binding, comparable within an allelic series) | 6.62 upbm affinity estimate (log intensity, higher = more binding, comparable within an allelic series) | 6.34 upbm affinity estimate (log intensity, higher = more binding, comparable within an allelic series) | 6.49 upbm affinity estimate (log intensity, higher = more binding, comparable within an allelic series) | 6.34 upbm affinity estimate (log intensity, higher = more binding, comparable within an allelic series)
ACGCCTCG | 6.4 upbm affinity estimate (log intensity, higher = more binding, comparable within an allelic series) | 6.35 upbm affinity estimate (log intensity, higher = more binding, comparable within an allelic series) | 6.36 upbm affinity estimate (log intensity, higher = more binding, comparable within an allelic series) | 6.4 upbm affinity estimate (log intensity, higher = more binding, comparable within an allelic series) | 6.44 upbm affinity estimate (log intensity, higher = more binding, comparable within an allelic series)
CAGAGTCA | 6.47 upbm affinity estimate (log intensity, higher = more binding, comparable within an allelic series) | 6.43 upbm affinity estimate (log intensity, higher = more binding, comparable within an allelic series) | 6.67 upbm affinity estimate (log intensity, higher = more binding, comparable within an allelic series) | 6.59 upbm affinity estimate (log intensity, higher = more binding, comparable within an allelic series) | 6.54 upbm affinity estimate (log intensity, higher = more binding, comparable within an allelic series)
CGGACAGA | 6.41 upbm affinity estimate (log intensity, higher = more binding, comparable within an allelic series) | 6.53 upbm affinity estimate (log intensity, higher = more binding, comparable within an allelic series) | 6.49 upbm affinity estimate (log intensity, higher = more binding, comparable within an allelic series) | 6.59 upbm affinity estimate (log intensity, higher = more binding, comparable within an allelic series) | 6.58 upbm affinity estimate (log intensity, higher = more binding, comparable within an allelic series)
CACTGGAG | 6.53 upbm affinity estimate (log intensity, higher = more binding, comparable within an allelic series) | 6.53 upbm affinity estimate (log intensity, higher = more binding, comparable within an allelic series) | 6.58 upbm affinity estimate (log intensity, higher = more binding, comparable within an allelic series) | 6.6 upbm affinity estimate (log intensity, higher = more binding, comparable within an allelic series) | 6.61 upbm affinity estimate (log intensity, higher = more binding, comparable within an allelic series)
AGCGTGGC | 6.53 upbm affinity estimate (log intensity, higher = more binding, comparable within an allelic series) | 6.42 upbm affinity estimate (log intensity, higher = more binding, comparable within an allelic series) | 6.46 upbm affinity estimate (log intensity, higher = more binding, comparable within an allelic series) | 6.48 upbm affinity estimate (log intensity, higher = more binding, comparable within an allelic series) | 6.64 upbm affinity estimate (log intensity, higher = more binding, comparable within an allelic series)
GACGGCGA | 6.46 upbm affinity estimate (log intensity, higher = more binding, comparable within an allelic series) | 6.46 upbm affinity estimate (log intensity, higher = more binding, comparable within an allelic series) | 6.44 upbm affinity estimate (log intensity, higher = more binding, comparable within an allelic series) | 6.52 upbm affinity estimate (log intensity, higher = more binding, comparable within an allelic series) | 6.44 upbm affinity estimate (log intensity, higher = more binding, comparable within an allelic series)
AAGGAGGC | 6.49 upbm affinity estimate (log intensity, higher = more binding, comparable within an allelic series) | 6.42 upbm affinity estimate (log intensity, higher = more binding, comparable within an allelic series) | 6.53 upbm affinity estimate (log intensity, higher = more binding, comparable within an allelic series) | 6.52 upbm affinity estimate (log intensity, higher = more binding, comparable within an allelic series) | 6.51 upbm affinity estimate (log intensity, higher = more binding, comparable within an allelic series)
ACGCCTAC | 6.48 upbm affinity estimate (log intensity, higher = more binding, comparable within an allelic series) | 6.44 upbm affinity estimate (log intensity, higher = more binding, comparable within an allelic series) | 6.44 upbm affinity estimate (log intensity, higher = more binding, comparable within an allelic series) | 6.5 upbm affinity estimate (log intensity, higher = more binding, comparable within an allelic series) | 6.46 upbm affinity estimate (log intensity, higher = more binding, comparable within an allelic series)
AGCCGAGC | 6.4 upbm affinity estimate (log intensity, higher = more binding, comparable within an allelic series) | 6.26 upbm affinity estimate (log intensity, higher = more binding, comparable within an allelic series) | 6.48 upbm affinity estimate (log intensity, higher = more binding, comparable within an allelic series) | 6.46 upbm affinity estimate (log intensity, higher = more binding, comparable within an allelic series) | 6.45 upbm affinity estimate (log intensity, higher = more binding, comparable within an allelic series)
CAGGTCGG | 6.41 upbm affinity estimate (log intensity, higher = more binding, comparable within an allelic series) | 6.42 upbm affinity estimate (log intensity, higher = more binding, comparable within an allelic series) | 6.6 upbm affinity estimate (log intensity, higher = more binding, comparable within an allelic series) | 6.48 upbm affinity estimate (log intensity, higher = more binding, comparable within an allelic series) | 6.57 upbm affinity estimate (log intensity, higher = more binding, comparable within an allelic series)
CCGCTCCC | 6.47 upbm affinity estimate (log intensity, higher = more binding, comparable within an allelic series) | 6.49 upbm affinity estimate (log intensity, higher = more binding, comparable within an allelic series) | 6.46 upbm affinity estimate (log intensity, higher = more binding, comparable within an allelic series) | 6.35 upbm affinity estimate (log intensity, higher = more binding, comparable within an allelic series) | 6.43 upbm affinity estimate (log intensity, higher = more binding, comparable within an allelic series)
CCGAGTCG | 6.6 upbm affinity estimate (log intensity, higher = more binding, comparable within an allelic series) | 6.58 upbm affinity estimate (log intensity, higher = more binding, comparable within an allelic series) | 6.45 upbm affinity estimate (log intensity, higher = more binding, comparable within an allelic series) | 6.56 upbm affinity estimate (log intensity, higher = more binding, comparable within an allelic series) | 6.36 upbm affinity estimate (log intensity, higher = more binding, comparable within an allelic series)
AGTGTCGG | 6.51 upbm affinity estimate (log intensity, higher = more binding, comparable within an allelic series) | 6.53 upbm affinity estimate (log intensity, higher = more binding, comparable within an allelic series) | 6.58 upbm affinity estimate (log intensity, higher = more binding, comparable within an allelic series) | 6.56 upbm affinity estimate (log intensity, higher = more binding, comparable within an allelic series) | 6.55 upbm affinity estimate (log intensity, higher = more binding, comparable within an allelic series)
CCGGTCAG | 6.41 upbm affinity estimate (log intensity, higher = more binding, comparable within an allelic series) | 6.5 upbm affinity estimate (log intensity, higher = more binding, comparable within an allelic series) | 6.57 upbm affinity estimate (log intensity, higher = more binding, comparable within an allelic series) | 6.6 upbm affinity estimate (log intensity, higher = more binding, comparable within an allelic series) | 6.53 upbm affinity estimate (log intensity, higher = more binding, comparable within an allelic series)
AGGCAGCG | 6.62 upbm affinity estimate (log intensity, higher = more binding, comparable within an allelic series) | 6.5 upbm affinity estimate (log intensity, higher = more binding, comparable within an allelic series) | 6.59 upbm affinity estimate (log intensity, higher = more binding, comparable within an allelic series) | 6.59 upbm affinity estimate (log intensity, higher = more binding, comparable within an allelic series) | 6.39 upbm affinity estimate (log intensity, higher = more binding, comparable within an allelic series)
AGCCCGCG | 6.57 upbm affinity estimate (log intensity, higher = more binding, comparable within an allelic series) | 6.54 upbm affinity estimate (log intensity, higher = more binding, comparable within an allelic series) | 6.6 upbm affinity estimate (log intensity, higher = more binding, comparable within an allelic series) | 6.57 upbm affinity estimate (log intensity, higher = more binding, comparable within an allelic series) | 6.48 upbm affinity estimate (log intensity, higher = more binding, comparable within an allelic series)
CCGAAAGC | 6.49 upbm affinity estimate (log intensity, higher = more binding, comparable within an allelic series) | 6.52 upbm affinity estimate (log intensity, higher = more binding, comparable within an allelic series) | 6.56 upbm affinity estimate (log intensity, higher = more binding, comparable within an allelic series) | 6.47 upbm affinity estimate (log intensity, higher = more binding, comparable within an allelic series) | 6.52 upbm affinity estimate (log intensity, higher = more binding, comparable within an allelic series)
CAGTGTCG | 6.55 upbm affinity estimate (log intensity, higher = more binding, comparable within an allelic series) | 6.52 upbm affinity estimate (log intensity, higher = more binding, comparable within an allelic series) | 6.61 upbm affinity estimate (log intensity, higher = more binding, comparable within an allelic series) | 6.51 upbm affinity estimate (log intensity, higher = more binding, comparable within an allelic series) | 6.58 upbm affinity estimate (log intensity, higher = more binding, comparable within an allelic series)
AGGAGCTG | 6.51 upbm affinity estimate (log intensity, higher = more binding, comparable within an allelic series) | 6.45 upbm affinity estimate (log intensity, higher = more binding, comparable within an allelic series) | 6.4 upbm affinity estimate (log intensity, higher = more binding, comparable within an allelic series) | 6.4 upbm affinity estimate (log intensity, higher = more binding, comparable within an allelic series) | 6.28 upbm affinity estimate (log intensity, higher = more binding, comparable within an allelic series)
CGCCAGGC | 6.38 upbm affinity estimate (log intensity, higher = more binding, comparable within an allelic series) | 6.37 upbm affinity estimate (log intensity, higher = more binding, comparable within an allelic series) | 6.46 upbm affinity estimate (log intensity, higher = more binding, comparable within an allelic series) | 6.32 upbm affinity estimate (log intensity, higher = more binding, comparable within an allelic series) | 6.44 upbm affinity estimate (log intensity, higher = more binding, comparable within an allelic series)
